Where “and” joins values, the source holds several entries; their conditions need not be identical. Identical values can stand only once. Out of some 5,500 compounds screened, about 2,000 (36%) were called active. About 18% were inconclusive and are not listed. Rule as the data show it: active = normalized growth mostly below about 0.91 (no sharp cut-off); inconclusive = no clear call, values can overlap the other calls; inactive = mostly above about 0.92. This is one part of the list.
Test: chemical genetic growth profiling, strain panel (AID 1159580);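 also: tested at 20 µM; growth read once vehicle control cultures reached saturation at 30 °C; 1 = growth at the plate median or of vehicle wells; lower values mean less growth of the strain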
Conditions: S. cerevisiae deletion strains, growth OD

Measured: normalized growth

O=C1c2ccccc2C(=O)C1c1ccccc1
inactive: locus YAL013W, strain DEP1, stronger effect = lower value 0.975 | locus YAL021C, strain ccr4, stronger effect = lower value 1.01 | locus YAL026C, strain drs2, stronger effect = lower value 1 | locus YAL030W, strain snc1, stronger effect = lower value 1 | locus YBL061C, strain skt5, stronger effect = lower value 0.998 | locus YBR009C, strain hhf1, stronger effect = lower value 1.01 | locus YBR021W, strain FUR4, stronger effect = lower value 1 | locus YBR023C, strain chs3, stronger effect = lower value 1 | locus YBR171W, strain sec66, stronger effect = lower value 0.957 | locus YBR229C, strain ROT2, stronger effect = lower value 1 and 0.94 | locus YBR231C, strain swc5, stronger effect = lower value 1.01 | locus YBR279W, strain paf1, stronger effect = lower value 0.993 | locus YCL011C, strain gbp2, stronger effect = lower value 1 | locus YCL016C, strain dcc1, stronger effect = lower value 1.01 | locus YCL029C, strain bik1, stronger effect = lower value 1.01 | locus YCL061C, strain MRC1, stronger effect = lower value 1 and 0.995 | locus YCL069W, strain vba3, stronger effect = lower value 0.995 | locus YCR088W, strain abp1, stronger effect = lower value 0.988 | locus YDL005C, strain med2, stronger effect = lower value 1 | locus YDL035C, strain GPR1, stronger effect = lower value 1.01 | locus YDL040C, strain nat1, stronger effect = lower value 1 | locus YDL074C, strain BRE1, stronger effect = lower value 1 | locus YDL101C, strain DUN1, stronger effect = lower value 1.01 and 0.909 | locus YDL134C, strain PPH21, stronger effect = lower value 1.01 | locus YDL185W, strain tfp1, stronger effect = lower value 0.991 | locus YDL192W, strain arf1, stronger effect = lower value 1.01 | locus YDR001C, strain nth1, stronger effect = lower value 0.981 | locus YDR069C, strain doa4, stronger effect = lower value 0.996 | locus YDR101C, strain arx1, stronger effect = lower value 1 | locus YDR137W, strain rgp1, stronger effect = lower value 0.995 | locus YDR150W, strain NUM1, stronger effect = lower value 0.998 and 1.01 | locus YDR159W, strain sac3, stronger effect = lower value 1.01 | locus YDR162C, strain NBP2, stronger effect = lower value 0.995 | locus YDR195W, strain ref2 0.997 | locus YDR297W, strain sur2, stronger effect = lower value 0.993 | locus YDR318W, strain mcm21, stronger effect = lower value 1.01 | locus YDR334W, strain swr1, stronger effect = lower value 0.996 | locus YDR335W, strain msn5, stronger effect = lower value 0.995 | locus YDR388W, stronger effect = lower value 1.02 | locus YDR392W, strain spt3, stronger effect = lower value 0.918 | locus YDR502C, strain sam2, stronger effect = lower value 1 | locus YEL003W, strain gim4, stronger effect = lower value 0.991 | locus YEL037C, strain rad23, stronger effect = lower value 0.992 | locus YEL061C, strain CIN8 (second series), stronger effect = lower value 0.986 | locus YEL061C, strain CIN8, stronger effect = lower value 0.998 and 0.977 | locus YER015W, strain faa2, stronger effect = lower value 1.01 | locus YER016W, strain bim1, stronger effect = lower value 1 | locus YER110C, stronger effect = lower value 1.01 | locus YER111C, strain swi4, stronger effect = lower value 0.999 | locus YER155C, strain BEM2 (second series), stronger effect = lower value 1 | locus YER155C, strain BEM2, stronger effect = lower value 0.989 | locus YER167W, strain BCK2, stronger effect = lower value 0.997 | locus YFR010W, strain ubp6, stronger effect = lower value 1 | locus YGL078C, strain dbp3, stronger effect = lower value 0.99 | locus YGL086W, strain mad1, stronger effect = lower value 0.997 | locus YGL167C, strain pmr1, stronger effect = lower value 1 | locus YGL173C, strain kem1, stronger effect = lower value 1.02 | locus YGL227W, strain vid30, stronger effect = lower value 0.978 | locus YGL240W, strain doc1, stronger effect = lower value 1.01 | locus YGL248W, strain PDE1, stronger effect = lower value 1 | locus YGL253W, strain hxk2, stronger effect = lower value 0.998 | locus YGR078C, strain PAC10, stronger effect = lower value 0.942 | locus YGR135W, strain pre9, stronger effect = lower value 1.01 | locus YGR229C, strain SMI1, stronger effect = lower value 1.01 and 1.05 | locus YGR252W, strain gcn5, stronger effect = lower value 0.998 | locus YHR013C, strain ard1, stronger effect = lower value 0.974 | locus YHR027C, strain rpn1, stronger effect = lower value 0.997 | locus YHR030C, strain SLT2, stronger effect = lower value 1 and 0.957 and 0.982 | locus YHR079C, strain IRE1 (second series), stronger effect = lower value 1.01 | locus YHR079C, strain IRE1, stronger effect = lower value 0.95 | locus YHR087W, strain rtc3, stronger effect = lower value 0.923 | locus YHR094C, strain hxt1, stronger effect = lower value 1.01 | locus YHR129C, strain ARP1, stronger effect = lower value 0.992 | locus YHR142W, strain chs7, stronger effect = lower value 1 | locus YHR200W, strain rpn10, stronger effect = lower value 1.01 | locus YIL066C, strain RNR3, stronger effect = lower value 1.01 | locus YIL073C, strain SPO22, stronger effect = lower value 1.03 | locus YIL125W, strain kgd1, stronger effect = lower value 0.989 | locus YIR030C, strain dcg1, stronger effect = lower value 1 | locus YJL092W, strain hpr5, stronger effect = lower value 0.983 | locus YJL095W, strain BCK1 (second series), stronger effect = lower value 1 | locus YJL095W, strain BCK1, stronger effect = lower value 0.984 and 0.97 | locus YJL115W, strain asf1, stronger effect = lower value 0.99 | locus YJL129C, strain trk1, stronger effect = lower value 0.978 | locus YJL134W, strain LCB3, stronger effect = lower value 0.993 | locus YJL154C, strain vps35, stronger effect = lower value 0.991 | locus YJL164C, strain tpk1, stronger effect = lower value 1 | locus YJL166W, strain qcr8, stronger effect = lower value 1.01 | locus YJL168C, strain set2, stronger effect = lower value 1.01 | locus YJL187C, strain SWE1 (second series), stronger effect = lower value 1 | locus YJL187C, strain SWE1, stronger effect = lower value 1 | locus YJR043C, strain POL32, stronger effect = lower value 1.01 and 0.982 | locus YJR066W, strain TOR1, stronger effect = lower value 0.92 | locus YJR075W, strain HOC1, stronger effect = lower value 1.01 and 0.971 | locus YKL009W, strain mrt4, stronger effect = lower value 0.974 | locus YKL068W, stronger effect = lower value 0.989

Reference: PubChem BioAssay AID1159580 (chemical genetic matrix, 2015)
